Compound activity as filed in PubChem.
A selection: hits, their analogues and other compounds. The true share with any hit is near 14%.
HCMV antiviral = qHTS Assay for inhibitors of the human cytomegalovirus (HCMV); 4.5% of 410,000 active; HFF cells, HCMV-luciferase reporter, 72 h; active compounds read low; activity change, negative = inhibition, % at 57.5 µM; in the data active = activity change below about -60%; inconclusive = no clear call, values can overlap the other calls; inactive = above about -39%
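Steps: HFFs plated, 16 h 37C; compounds added; HCMV-luciferase added to MOI 1 PFU/cell; 72 h 37C; OneGlo reagent, 5 min room temperature; luminescence read, normalized to controls.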
Pf growth 48h = Primary qHTS for delayed death inhibitors of the malarial parasite plastid, 48 hour incubation; P. falciparum luciferase growth in erythrocytes, 48 h; Potency, µM (series often up to 28.7 µM), for the others: at the top dose activity change, negative = inhibition, actives largely listed as inhibitors; 5.9% of 310,000 active; also: potency is read from the fitted curve at half-maximal effect
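A one-generation exposure of luciferase-tagged malaria parasites in RPMI 1640/Albumax erythrocyte culture, 37 C and 5% CO2. Inhibition is inferred from decreased luminescence after adding detection reagent.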
Sm TGR inh = qHTS Assay for the Inhibitors of Schistosoma Mansoni Peroxiredoxins | 3% of 360,000 active | purified TGR, DTNB reduction, TNB absorbance 405 nm | Potency, µM (titrated, usually from 114 µM), for the others: top-dose activity change, negative = inhibition, most hits filed as inhibitors; also: potency is read from the fitted curve at half-maximal effect; nearly all actives have a fitted effect of over 60% in size
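Kinetic colorimetric format: TGR-catalysed, NADPH-driven DTNB reduction monitored via TNB absorbance. Enzyme dispensed at 20 nM; compound exposure 15 min at room temperature before reaction start.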
Pf growth 96h = Primary qHTS for delayed death inhibitors of the malarial parasite plastid, 96 hour incubation; AID 504834, 2011; Potency, µM (series often up to 28.7 µM), inactives show top-dose activity change, negative = inhibition, usual class: inhibitors; 6.9% of 320,000 active; P. falciparum luciferase reporter growth, 96 h; also: potency is read from the fitted curve at half-maximal effect
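P. falciparum expressing integrated firefly luciferase, in erythrocytes at 2% hematocrit, 0.05% parasitemia, incubated with compounds 96 h at 37 C, 5% CO2. Growth inhibition read as loss of luminescence; two-generation exposure targets delayed-death apicoplast inhibitors.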
Giardia FBPA inh = qHTS Assay for Inhibitors of Fructose-1,6-bisphosphate Aldolase from Giardia Lamblia. Potency, µM (titrated, usually from 59.6 µM), for the others: top-dose activity, negative = inhibition, actives largely listed as inhibitors. 0.71% of 290,000 active. A8B2U2. purified Giardia FBPA; also: potency is read from the fitted curve at half-maximal effect; nearly all actives have a fitted effect of over 55% in size
Target sequence (A8B2U2 whole entry, looked up): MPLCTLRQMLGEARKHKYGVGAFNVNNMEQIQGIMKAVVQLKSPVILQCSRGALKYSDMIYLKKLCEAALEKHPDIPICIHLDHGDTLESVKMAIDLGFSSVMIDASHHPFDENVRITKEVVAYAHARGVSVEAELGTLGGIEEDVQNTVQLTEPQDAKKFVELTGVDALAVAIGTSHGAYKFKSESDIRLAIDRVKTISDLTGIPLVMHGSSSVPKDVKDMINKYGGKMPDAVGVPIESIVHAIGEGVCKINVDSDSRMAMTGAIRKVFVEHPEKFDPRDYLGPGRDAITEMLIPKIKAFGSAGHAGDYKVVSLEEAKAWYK
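40 nM FBPA preincubated 10 min at RT with compound (up to 57.5 uM final), then substrate plus GAPDH/TPI/NAD/arsenate coupling and diaphorase/resazurin added. Fluorescence read after 20 min at RT, 525/598 nm.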
An asterisk follows results filed as active; [ ] = another dose, or the depositor's remark. Unless noted, calls follow the shape of the dose curve; as a rule, active = well fitted curve in the direction sought with a large enough effect; inconclusive = small, poorly fitted or top-dose-only effect, or another doubt; inactive = no such curve, though single readings can be large; an effect the other way counts as inactive or inconclusive. % is scaled to controls: 0 for no effect and ±100 for the full control effect.

Screening CC(Sc1nc(-c2ccccc2)nc2c1COC(C)(C)C2)C(=O)N1CCOCC1 (centres undefined) returned HCMV antiviral 7, Sm TGR inh -7%, Pf growth 96h 8.3µM* and Giardia FBPA inh 0%.
Cc1ccc(NS(=O)(=O)c2ccc(C(=O)N3CCCCCC3)cc2)cc1 was read as HCMV antiviral -36, Pf growth 48h 10µM*, Sm TGR inh -18% and Pf growth 96h inconclusive.
For CC(=O)Nc1ccc(S(=O)(=O)N2CCN(S(=O)(=O)c3ccccc3)CC2)cc1 the results were HCMV antiviral 68, Pf growth 48h inconclusive, Sm TGR inh -12%, Pf growth 96h inconclusive and Giardia FBPA inh 3%.
Cc1ccc(-c2nnc(Nc3ccc(O)cc3)c3ccccc23)cc1S(=O)(=O)NCC1CCCO1 (centres undefined) was read as HCMV antiviral -71* and Sm TGR inh -20%.
Screening CCN(Cc1nc2ccccc2c(=O)[nH]1)C(=O)COc1ccccc1-c1ccccc1 returned HCMV antiviral 70, Pf growth 48h 13µM*, Sm TGR inh -5% and Pf growth 96h 9.3µM*.
`CC(C)NS(=O)(=O)c1ccc(OCC(=O)N2CCN(Cc3ccc4c(c3)OCO4)CC2)c(Cl)c1` gave HCMV antiviral -68*, Pf growth 48h inconclusive, Sm TGR inh 20% and Giardia FBPA inh 6%.
`CCCN(CC(=O)Nc1cc(Cl)ccc1Cl)C(=O)c1ccc2n[nH]nc2c1` gave HCMV antiviral 3, Pf growth 48h inconclusive, Sm TGR inh -9% and Pf growth 96h -25%.
For Cc1ccc(C(=O)Nc2cc(Cl)ccc2N2CCCCC2)s1 the results were HCMV antiviral -21, Sm TGR inh 8%, Pf growth 96h inconclusive and Giardia FBPA inh -1%.
For N=c1c(C(=O)NC2CCCCC2)cc2c(=O)n3ccccc3nc2n1Cc1ccc(F)cc1 the results were HCMV antiviral 32, Pf growth 48h 2.1µM*, Sm TGR inh -11%, Pf growth 96h inconclusive and Giardia FBPA inh 9%.
`CC(C)N(CCCNC(=O)Cn1c(=O)c2cccn2c2ccccc21)Cc1ccccc1` gave HCMV antiviral -1, Pf growth 48h -14%, Sm TGR inh inconclusive and Pf growth 96h inconclusive.
For COc1ccc(N=C2SCC(=O)N2CCc2ccc(OC)c(OC)c2)cc1 the results were HCMV antiviral -23, Pf growth 48h inconclusive, Sm TGR inh -6%, Pf growth 96h inconclusive and Giardia FBPA inh -2%.
COc1ccc2[nH]c3nc(SC(C)C)nnc3c2c1 was read as HCMV antiviral -21, Pf growth 48h 405%, Sm TGR inh 4%, Pf growth 96h 5.2µM* and Giardia FBPA inh -6%.
For COCCCNCCOc1ccc(C(C)(C)c2ccccc2)cc1 the results were HCMV antiviral -25, Pf growth 48h -25%, Sm TGR inh -17%, Pf growth 96h inconclusive and Giardia FBPA inh -14%.
`O=C(O)CCc1ccc(-c2ccccc2)n1NC(=O)c1cccs1` gave HCMV antiviral -35, Pf growth 48h 21%, Sm TGR inh 50µM*, Pf growth 96h inconclusive and Giardia FBPA inh 6%.
CCOc1ccc(-n2c([S-])c(C(=O)Nc3ccc(S(=O)(=O)N4CCOCC4)cc3)[n+]3cc(C(N)=O)ccc23)cc1 was read as HCMV antiviral 0, Pf growth 48h 12µM*, Sm TGR inh 0%, Pf growth 96h inconclusive and Giardia FBPA inh -10%.
`COc1ccc(NC(=O)CS(=O)CC(=O)Nc2cccnc2)cc1` (centres undefined) gave HCMV antiviral 20, Pf growth 48h 10%, Sm TGR inh 5%, Pf growth 96h -2% and Giardia FBPA inh 9%.
Screening Cc1noc(C)c1CSCC(=O)Nc1ccccc1N1CCCC1 returned HCMV antiviral -37.
Screening COc1ccc(N(CC(=O)NCCSCc2cccc(Cl)c2)S(C)(=O)=O)cc1Cl returned HCMV antiviral 11, Pf growth 48h -21%, Sm TGR inh 0%, Pf growth 96h inconclusive and Giardia FBPA inh 1%.
Screening Cc1c(N=Cc2c(O)n(CCc3ccc(F)cc3)c(=O)[nH]c2=O)c(=O)n(-c2ccccc2)n1C returned HCMV antiviral -71*, Pf growth 48h -8%, Sm TGR inh -4%, Pf growth 96h 10µM* and Giardia FBPA inh 8%.
`COc1ccccc1C(=O)NC(=O)COC(=O)CCOc1ccc(C)cc1` gave HCMV antiviral 15, Pf growth 48h inconclusive, Sm TGR inh 0% and Pf growth 96h 1%.
For Cc1cc(NC(=O)COc2coc(CN3CCN(c4ccccc4F)CC3)cc2=O)no1 the results were HCMV antiviral -8, Pf growth 48h inconclusive, Sm TGR inh 0% and Pf growth 96h 9.3µM*.
N#CC(c1ccc(F)cc1)c1ccc(C(=O)c2ccc(F)cc2)cc1 (centres undefined) was read as HCMV antiviral -26, Sm TGR inh 7%, Pf growth 96h -24% and Giardia FBPA inh -4%.
`COc1ccc(OC)c(C(O)c2coc3ccc(O)c(CN(C)C)c23)c1` (centres undefined) gave HCMV antiviral 34, Pf growth 48h 0%, Sm TGR inh 10%, Pf growth 96h 180% and Giardia FBPA inh 0%.
For CCOc1ccc2[nH]c(SCC(=O)OC)c([N+](=O)[O-])c2c1 the results were HCMV antiviral 38, Pf growth 48h 29%, Sm TGR inh 45µM*, Pf growth 96h 11% and Giardia FBPA inh -2%.
For O=C1CN(/N=C\c2ccc([N+](=O)[O-])o2)C(=O)N1 the results were Giardia FBPA inh -24%[21.7 µM].
For O=C1c2ccccc2C(Nc2ccc(S(=O)(=O)N3CCCCCC3)cc2)N1c1ccccn1 (centres undefined) the results were HCMV antiviral -27, Sm TGR inh 5%, Pf growth 96h -25% and Giardia FBPA inh -4%.
Cn1c(CC(=O)Nc2ccc(Cl)c(Cl)c2)nnc1SCC(=O)Nc1nccs1 was read as HCMV antiviral -7, Sm TGR inh -13%, Pf growth 96h -17% and Giardia FBPA inh 6%.
COc1cccc(N2CCN(c3ncnc4c3[nH]c3ccccc34)CC2C)c1 (centres undefined) was read as HCMV antiviral -102*, Pf growth 48h 8.3µM*, Sm TGR inh 1%, Pf growth 96h inconclusive and Giardia FBPA inh -6%.
Cc1cc(NC(=O)c2ccccc2F)nc2c1c(=O)oc1ccccc12 was read as HCMV antiviral -26, Pf growth 48h 17%, Sm TGR inh 11%, Pf growth 96h -20% and Giardia FBPA inh 5%.
`CCOc1ccc(-n2c(SCC(=O)Nc3ccc(OC)cc3OC)nc3c(c2=O)SCC3)cc1` gave HCMV antiviral -24, Pf growth 48h inconclusive, Sm TGR inh -12%, Pf growth 96h 1% and Giardia FBPA inh 4%.
`CCC(Sc1nc2n[nH]c(C)c2c(=N)n1-c1cccc(Cl)c1)C(=O)NCCOC` (centres undefined) gave HCMV antiviral 36, Pf growth 48h inconclusive, Sm TGR inh 4%, Pf growth 96h 0% and Giardia FBPA inh 0%.
O=C(NCCc1ccccc1)C1CCC(=O)N(CCCN2CCCC2=O)C1 (centres undefined) was read as HCMV antiviral 13, Pf growth 48h 7%, Sm TGR inh 2%, Pf growth 96h inconclusive and Giardia FBPA inh 16%.
